# Inconclusive results are not listed. Activity calls are given as the source filed them. Rule for the calls: active = hit-call score of the fitted dose curve at least 0.9, where 1 is the maximum; inconclusive = response in the unintended direction; inactive = score below 0.9.
# Experiments:
# [1] = ACEA_AR_agonist_AUC_viability: ACEA Biosciences xCELLigence Real-Time Cell Analysis on Androgen Receptor Agonism for Viability (AID 2283775);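 for AC50: viability read 80 hours after compound addition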
# Procedure, shortened: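 Real-time impedance tracking of 22Rv1 growth, readings every 5 min for 5 h then hourly; area-under-curve viability endpoint at 80 hours, relative to DMSO. Compounds at eight concentrations, 1:4 steps, top 100 uM, n = 2.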
# [2] = ACEA_ER_AUC_viability: ACEA Biosciences xCELLigence Real-Time Cell Analysis on Estrogen Receptor Agonism for Viability (AID 2283782);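 note: hit means loss of impedance signal meaning reduced cell growth or viability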
# Procedure, shortened: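 T-47D human breast cells in phenol red-free RPMI1640 with 10% charcoal-stripped FBS were dosed with an 8-point 1:4 dilution series from 100 uM top final concentration, in duplicate. Impedance-based growth was followed for 80 h; AUC analysed versus DMSO.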
# [3] = ACEA_AR_antagonist_AUC_viability: ACEA Biosciences xCELLigence Real-Time Cell Analysis on Androgen Receptor Antagonism for Viability (AID 2283776);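 note: 22Rv1 human prostate cancer cells growing on impedance electrode plates; hits lower the growth signal relative to DMSO meaning cytotoxicity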
# Procedure, shortened: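 Real-time electrical impedance tracks 22Rv1 proliferation after continuous compound exposure (top 100 uM final, 1:4 steps, 8 concentrations). The 80 h area-under-curve serves as the cytotoxicity readout relative to DMSO.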
# AR (gene 367) [4] = biological target: AR (gene 367) (UniProt P10275); assay: ACEA_AR_antagonist_80hr: ACEA Biosciences xCELLigence Real-Time Cell Analysis on Androgen Receptor Antagonism for Proliferation (AID 2283787);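 note: hits lower the impedance growth signal relative to DMSO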
# AR (gene 367), sequence (P10275 whole entry, looked up): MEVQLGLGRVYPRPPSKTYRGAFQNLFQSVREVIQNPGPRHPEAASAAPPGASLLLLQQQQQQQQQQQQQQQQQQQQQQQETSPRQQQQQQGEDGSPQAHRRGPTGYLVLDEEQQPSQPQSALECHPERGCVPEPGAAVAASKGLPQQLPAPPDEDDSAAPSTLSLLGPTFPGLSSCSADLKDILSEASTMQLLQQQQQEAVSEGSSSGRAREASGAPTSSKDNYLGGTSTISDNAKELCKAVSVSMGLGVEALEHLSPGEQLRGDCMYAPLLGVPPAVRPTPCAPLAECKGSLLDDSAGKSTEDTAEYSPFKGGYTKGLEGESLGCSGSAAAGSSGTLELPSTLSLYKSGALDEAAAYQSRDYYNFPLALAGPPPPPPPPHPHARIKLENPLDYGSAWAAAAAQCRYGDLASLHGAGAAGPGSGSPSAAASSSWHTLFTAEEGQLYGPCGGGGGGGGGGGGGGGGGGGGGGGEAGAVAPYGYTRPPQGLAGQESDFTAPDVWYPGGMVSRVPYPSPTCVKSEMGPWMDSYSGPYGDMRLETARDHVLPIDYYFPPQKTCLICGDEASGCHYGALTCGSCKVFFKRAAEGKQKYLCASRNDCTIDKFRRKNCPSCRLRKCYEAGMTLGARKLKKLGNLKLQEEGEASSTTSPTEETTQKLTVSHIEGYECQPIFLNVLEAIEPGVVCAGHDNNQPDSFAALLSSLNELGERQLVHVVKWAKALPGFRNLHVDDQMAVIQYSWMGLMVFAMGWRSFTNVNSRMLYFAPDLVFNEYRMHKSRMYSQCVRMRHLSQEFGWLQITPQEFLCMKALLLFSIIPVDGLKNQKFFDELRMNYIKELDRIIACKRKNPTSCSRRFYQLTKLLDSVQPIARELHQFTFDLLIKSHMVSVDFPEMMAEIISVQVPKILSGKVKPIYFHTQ
# Procedure, shortened: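 Impedance readout (RT-CES), 80 h post-dose; loss-of-signal vs DMSO baseline. 22Rv1 cells in assay medium. Compounds: 8-pt 1:4 series, max 100 uM final, up to 0.5% DMSO; n = 2.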
# AR (gene 367) [5] = biological target: AR (gene 367) (UniProt P10275); assay: ACEA_AR_agonist_80hr: ACEA Biosciences xCELLigence Real-Time Cell Analysis on Androgen Receptor Agonism for Proliferation (AID 2283783);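 note: hits increase impedance growth signal above DMSO baseline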
# Procedure, shortened: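 22Rv1 human prostate cancer cells were seeded after preconditioning in assay medium and monitored overnight, then dosed in an eight-point 1:4 dilution series from 100 uM (≤0.5% DMSO). Impedance-based growth was read at 80 h, gain-of-signal versus DMSO.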
compound,measurement,setting,value
O=C1C(N(CO)C(=O)NCO)N(CO)C(=O)N1CO (stereo not drawn),outcome,[1],inactive
same,outcome,[2],inactive
Cc1ccc(C(C)(C)C)cc1,outcome,[1],inactive
same,outcome,[2],inactive
CC(C)(C)c1ccc(OC(=O)c2ccccc2O)cc1,AC50,[1],0.106 µM (active)
same,AC50,[3],0.0777 µM (active)
same,AC50,[2],66.2 µM (active)
CCCCC(CC)CCC(CC(C)C)OS(=O)(=O)O (stereo not drawn),AC50,[1],4.29 µM (active)
same,outcome,[3],inactive
same,outcome,[2],inactive
O=c1cc(-c2ccccc2)oc2ccccc12,outcome,[1],inactive
same,outcome,[3],inactive
same,AC50,AR (gene 367) [4],0.0284 µM (active)
CCO[Si](C)(OCC)OCC,outcome,[1],inactive
same,outcome,[3],inactive
same,outcome,[2],inactive
CC1=CC[C@H]2C[C@@H]1C2(C)C,outcome,[1],inactive
same,outcome,[3],inactive
same,outcome,[2],inactive
C=C1C2CCC(C2)C1(C)C (stereo not drawn),outcome,[1],inactive
same,outcome,[2],inactive
CCOC(=O)CC,outcome,[1],inactive
same,outcome,[3],inactive
same,outcome,[2],inactive
CC(C)=CCC[C@H](C)CCO,outcome,[1],inactive
same,outcome,[3],inactive
same,outcome,[2],inactive
same,outcome,AR (gene 367) [4],inactive
C=CC(=O)NC(C)(C)CS(=O)(=O)O,outcome,[1],inactive
same,AC50,[2],11.2 µM (active)
NC(=O)N=NC(N)=O,outcome,[1],inactive
same,AC50,[3],4.59 µM (active)
same,outcome,[2],inactive
O=C(c1ccccc1)C1CCC1,outcome,[1],inactive
same,AC50,[3],0.391 µM (active)
same,outcome,[2],inactive
CC=C1CC2C=CC1C2 (stereo not drawn),outcome,[1],inactive
same,outcome,[3],inactive
same,outcome,[2],inactive
OC1CCCC1,outcome,[1],inactive
same,AC50,[3],0.475 µM (active)
same,outcome,[2],inactive
CCCc1ccc(OC)cc1,outcome,[1],inactive
same,outcome,[3],inactive
same,outcome,[2],inactive
same,outcome,AR (gene 367) [5],inactive
same,outcome,AR (gene 367) [4],inactive
C=C[Si](C)(C)O[Si](C)(C)C=C,outcome,[1],inactive
same,outcome,[3],inactive
same,outcome,[2],inactive
CC(=O)OC(C)C,outcome,[1],inactive
same,outcome,[3],inactive
same,outcome,[2],inactive
Cc1cc(C)c(C(=O)O)c(C)c1,outcome,[1],inactive
same,outcome,[3],inactive
same,outcome,[2],inactive
CCCCCCCCCCOS(=O)(=O)O,outcome,[3],inactive
same,outcome,[2],inactive
CCCCCCC1(C)CCC(=O)O1 (stereo not drawn),AC50,[1],1.1 µM (active)
same,outcome,[3],inactive
same,outcome,[2],inactive
CC1=NN(c2cc(S(=O)(=O)O)ccc2Cl)C(=O)C1N=Nc1ccccc1 (stereo not drawn),outcome,[1],inactive
same,outcome,[3],inactive
same,outcome,[2],inactive
CCCCOCCOC(=O)COc1nc(Cl)c(Cl)cc1Cl,outcome,[1],inactive
same,outcome,[2],inactive
CCCCCCCOC(=O)CCC,outcome,[1],inactive
same,outcome,[3],inactive
same,outcome,[2],inactive
O=C(O)CCCC[C@@H]1SC[C@@H]2NC(=O)N[C@@H]21,outcome,[1],inactive
same,outcome,[3],inactive
same,outcome,[2],inactive
O=C(C(Cl)Cl)N1CCOC12CCCCC2,AC50,[1],9.81 µM (active)
same,AC50,[3],11 µM (active)
same,AC50,[2],14.5 µM (active)
c1c[nH]cn1,outcome,[1],inactive
same,outcome,[3],inactive
same,outcome,[2],inactive
O=C(OCC1CCC2OC2C1)C1CCC2OC2C1 (stereo not drawn),AC50,[1],9.05 µM (active)
same,outcome,[2],inactive
NC(=O)c1ccccc1O,outcome,[1],inactive
same,outcome,[2],inactive
CC(C)c1ccc2c(C(C)C)cc(C(C)C)c(S(=O)(=O)O)c2c1,outcome,[1],inactive
same,outcome,[2],inactive
same,outcome,AR (gene 367) [5],inactive
CCCCCCCC/C=C\CCCCCCCC(=O)O,outcome,[1],inactive
same,outcome,[3],inactive
same,AC50,[2],50 µM (active)
OC1CCCCCCCCCCC1,outcome,[1],inactive
same,outcome,[3],inactive
same,outcome,[2],inactive
CC(=O)[C@H]1[C@H](C#N)C[C@H]2[C@@H]3CC=C4C[C@@H](O)CC[C@]4(C)[C@H]3CC[C@@]21C,outcome,[3],inactive
same,outcome,[2],inactive
CCCCCCCCO[C@@H]1O[C@H](CO)[C@@H](O)[C@H](O)[C@H]1O,outcome,[1],inactive
same,outcome,[3],inactive
same,outcome,[2],inactive
CCCCCCCC/C=C\CCCCCCCC(=O)OCCO,outcome,[1],inactive
same,AC50,[2],4.96 µM (active)
Cn1c([N+](=O)[O-])cnc1COC(N)=O,outcome,[3],inactive
same,outcome,[2],inactive
CC(C)c1ccc2cc(C(C)C)ccc2c1,outcome,[3],inactive
same,outcome,AR (gene 367) [5],inactive
same,outcome,AR (gene 367) [4],inactive
O=CN1CCCCC1,outcome,[2],inactive
CC(=O)c1ccc2c(c1)CCCC2,AC50,[2],31.7 µM (active)
C=CCOCC(O)CCl (stereo not drawn),outcome,[2],inactive
CC(C)(C)C1CCCCC1=O (stereo not drawn),AC50,[2],24.8 µM (active)
CCCOC(=O)CCCCC(=O)OCCC,AC50,[2],50 µM (active)
Cc1cc(C)c(C)cc1C,outcome,[2],inactive
C=C(C)[C@@H]1CCC2=CCC[C@@H](C)[C@]2(C)C1,AC50,[2],77.6 µM (active)
Cc1cccc(N)n1,outcome,[2],inactive
CCCNC(=O)NS(=O)(=O)c1ccc(Cl)cc1,outcome,[2],inactive
CC(=O)OCC(C)OC(C)=O (stereo not drawn),outcome,[2],inactive
CCOC(=O)[C@H](C)O,outcome,[2],inactive
CCC(C)C=O (stereo not drawn),AC50,[2],39.7 µM (active)
CCCCCCCCCCOC(C)=O,outcome,[2],inactive
Nc1cccc(C(F)(F)F)c1,outcome,[2],inactive
CCC(Cc1ccccc1)(C(=O)c1ccc(N2CCOCC2)cc1)N(C)C (stereo not drawn),AC50,[2],88.7 µM (active)
CC(CC=O)c1ccccc1 (stereo not drawn),AC50,[2],50 µM (active)
CCCCCCC(O)CO (stereo not drawn),AC50,[2],40 µM (active)
OCCc1ccncc1,outcome,[2],inactive
CC(=O)Oc1ccc(C)cc1,outcome,[2],inactive
CC(C)=CCCC(C)C=O (stereo not drawn),AC50,[2],11.9 µM (active)

# — PubChem BioAssay (EPA / NIEHS)
